The results in this text go back to the OligoGym collection.
Further: reference of the scale not given here.

One assay concerns the target CDC34. Description: pooled miR-30 sensor sort-seq; sequence = guide strand. The note with it: shRNA.
With TAGGGTGCCACATCTTGGTCAG, the sensor-assay potency score (higher = more potent) was found to be 0.104.
Still for that read-out and setting: then TCGTAGTAGTCGTCGTAGAAGA, with -1.53; and TTAGGGTGCCACATCTTGGTCA, with -0.421; and TTGAGCTCCAGCAGCAGCGCCT, with -0.656.
Take ATGATGTCTGTGTACTCCCGAT: the sensor-assay potency score (higher = more potent) is -1.21.
The same measure, in the same setting: then TGGTCTTCACGCAGTACTCGGC, with -1.2.
On to TCGTAGAAGAGGTCTGAGCCCT, for which the sensor-assay potency score (higher = more potent) was -0.356.
Same read-out and setting: under TAGATCGCCCTCGTCCACCAGT stands -0.743; under TCCACTTCCTGTACATCACGGA, -0.313.
Same read-out and setting: under TAGAAGAGGTCTGAGCCCTCGT stands -0.00353.
The same measure, in the same setting: then TCGTCCACCAGTGTCACGCGGA, with -0.898; and TAGTCGTCGTAGAAGAGGTCTG, with -0.479.
In turn, ACACTCAGGAGAATGGTCCTGA gave a sensor-assay potency score (higher = more potent) of 0.312.
In turn, TTGGTCTTCACGCAGTACTCGG came in with a sensor-assay potency score (higher = more potent) of -1.15.
TTGGTCAGGAACCGAAAGGCTG yielded a sensor-assay potency score (higher = more potent) of -0.731.
TAGTAGTCGTCGTAGAAGAGGT gave a sensor-assay potency score (higher = more potent) of -0.785.
On the same count and under the same terms, under TTGCTCTCTTTCCACTTCCTGT stands -0.991.
Turning to TTCCACTTCCTGTACATCACGG, the sensor-assay potency score (higher = more potent) is -0.553.
Turning to TGTCTGTGTACTCCCGATCCTT, the sensor-assay potency score (higher = more potent) was -1.06.
TAGTCGATGGGGAACTTGAGGC yielded a sensor-assay potency score (higher = more potent) of -1.23.
Sequence TCGTCGTAGAAGAGGTCTGAGC showed a sensor-assay potency score (higher = more potent) of -1.59.
On the same count and under the same terms, under TCCTCGTAGTAGTCGTCGTAGA stands -1.72; under TCATCGTCCCCGAAGCAGCTGT, -0.635; under TTCCTGTACATCACGGAGGCGT, -0.234.

The target of the next assay is CDC42BPB. The assay is described as above. The settings on record: shRNA.
Regarding TACTATTCTCTTAAGGTCCTAG, the sensor-assay potency score (higher = more potent) was -0.0384.
Same read-out and setting: then TTATTTCAAAGTCTTCTCGATG, with -1.07.
Still for that read-out and setting: under TTTGATTTCTTTATCTCGGTTT stands 0.716.
On to TTGAAGTAGATCAAGCGTGGAG, for which the sensor-assay potency score (higher = more potent) was 0.0489.
Still for that read-out and setting: then TTTGATTTTGGAAATCTCTTGC, with 0.44; and TTTAATGTCTCTGTGCACGTAA, with 0.422.
TTTCACTTCTAGCACATGGGAG: the sensor-assay potency score (higher = more potent) is -0.202.
Sequence TTCGATTTCTTCATTTAGCTTT had a sensor-assay potency score (higher = more potent) of 0.598.
Still for that read-out and setting: then TTTCCTTGGACAACACTGGAGG, with -0.765.
Same read-out and setting: then TAGAGCATCTCATACATGCAGA, with -0.774; and TTCTGAATCATGCACCTCCTTC, with -0.418.
The sequence TCATCTTCAAACATGATCCAAA displayed a sensor-assay potency score (higher = more potent) of -0.68.

The target in a further assay is CDC42SE1. Described as above. The settings on record: shRNA.
ATCTCATCTGCTCCTGAACTGC showed a sensor-assay potency score (higher = more potent) of -1.52.
The same measure, in the same setting: under TTCTCTTCTTCTTCGGCTGGGG stands -0.102; under TGAACTGCACCTGTCATGGCAA, -0.419.
